The nature of experiment [1]: qHTS assay to identify small molecule agonists of the peroxisome proliferator-activated receptor delta (PPARd) signaling pathway - cell viability counter screen (AID 743211). Note: nearly all actives have a fitted effect of over 55% in size. Note: potency is the fitted concentration of half-maximal effect. Put shortly: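 In the same wells used for beta-lactamase reporter measurement, cytotoxicity is scored by CellTiter-Glo. HEK293H PPARd-bla cells receive compound for 17 h at 37C following a 5 h settling period.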
(In general: Quantitative high-throughput screening tests each substance at several concentrations.)

The target of experiment [2] is Peroxisome proliferator-activated receptor delta (Homo sapiens) (UniProt Q03181). Kind of experiment: qHTS assay to identify small molecule agonists of the peroxisome proliferator-activated receptor delta (PPARd) signaling pathway (AID 743212; calls by dose curve;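 note: HEK293H cells with PPARd UAS beta-lactamase reporter GeneBLAzer system; % is set by controls: 0 for no effect and ±100 for the full control effect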). Put shortly: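 Beta-lactamase reporter read by fluorescence (LiveBLAzer B/G FRET, 2 h, room temperature). Test agents, in DMSO, incubated at 37 C with PPARd-bla HEK293H cells.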

Experiment [3] can be described thus: qHTS assay to identify small molecule antagonists of the peroxisome proliferator-activated receptor delta (PPARd) signaling pathway - cell viability counter screen (AID 743213). Note: % is set by controls: 0 for no effect and ±100 for the full control effect; nearly all actives have a fitted effect of over 50% in size. Put shortly:
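Cytotoxicity counter screen: CellTiter-Glo luminescence read 30 min after addition, in the same wells as the reporter assay. There, PPARd UAS-bla HEK293H cells (3000/well) were treated 17 h at 37 C with compound and 300 nM L165041.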

Experiment [4] is described as follows: qHTS assay to identify small molecule agonists of the farnesoid-X-receptor (FXR) signaling pathway - cell viability counter screen (AID 743218). Note: nearly all actives have a fitted effect of over 45% in size. Note: potency is the fitted concentration of half-maximal effect. The method in brief:
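Viability counter screen in the same wells: CellTiter-Glo luminescence, 30 min room-temperature incubation, measured after the beta-lactamase read. Cells were GeneBLAzer FXR-UAS-bla HEK 293T, compound-treated 16 h at 37C.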

Experiment [5] can be described thus: qHTS assay to identify small molecule antagonists of the farnesoid-X-receptor (FXR) signaling pathway - cell viability counter screen (AID 743221; active = well fitted cell-killing curve with a large enough effect in the repeat runs, not every such curve was filed as active; note: % is set by controls: 0 for no effect and ±100 for the full control effect; nearly all actives have a fitted effect of over 50% in size). Put shortly:
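Here viability was scored by luminescence after CellTiter-Glo addition to wells already read for beta-lactamase. Prior treatment: compound plus CDCA (50 uM final), 16 h, 37 C, HEK 293T FXR-bla cells.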

In experiment [6] the target is Vitamin D3 receptor (Homo sapiens) (UniProt P11473). As to the kind of experiment: qHTS assay to identify small molecule agonists of the vitamin D receptor (VDR) signaling pathway (AID 743222; calls by dose curve; note: % is set by controls: 0 for no effect and ±100 for the full control effect). The method in brief: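 Agonist mode, beta-lactamase reporter: fluorescence from LiveBLAzer B/G FRET substrate (2 h, room temperature) read after 16 h compound treatment at 37 C of VDR-bla cells, which were pre-incubated 4 h after seeding.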

Experiment [7] shares this target. Kind of experiment: qHTS assay to identify small molecule antagonists of the vitamin D receptor (VDR) signaling pathway (AID 743223; active = well fitted inhibition curve with a large enough effect in the signal ratio in the repeat runs, not every such curve was filed as active; the % refers to the signal ratio; note: % is set by controls: 0 for no effect and ±100 for the full control effect). Put shortly: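 Inhibition of agonist-driven VDR signalling is scored in VDR-bla cells: 3 nM final 1alpha,25-dihydroxyvitamin D3 plus compound, 16 h at 37C, then beta-lactamase detection by FRET substrate fluorescence after 2 h.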

Experiment [8] in a line: qHTS assay to identify small molecule agonists of the vitamin D receptor (VDR) signaling pathway - cell viability counter screen (AID 743224). Note: series mostly up to about 63 µM; % is set by controls: 0 for no effect and ±100 for the full control effect; nearly all actives have a fitted effect of over 50% in size. The method in brief: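 Counter screen run in the same wells as the VDR-bla reporter assay: CellTiter-Glo luminescence, 30 min at room temperature, after 16 h compound treatment at 37C of cells pre-plated for 4 h.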
Experiment [9] in a line: qHTS assay to identify small molecule agonists of the NFkB signaling pathway - cell viability counter screen (AID 1159515; calls by dose curve; note: series mostly up to about 61 µM; % is set by controls: 0 for no effect and ±100 for the full control effect; nearly all actives have a fitted effect of over 55% in size). The method in brief: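 Read by CellTiter-Glo luminescence (30 min, room temperature) in the wells also used for the beta-lactamase FRET read. ME-180 NFkB-bla cells at 2,000 per well were plated overnight, then exposed to compound for 5 hr at 37 C.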

A short description of experiment [10]: qHTS assay to identify small molecule agonists of the endoplasmic reticulum stress response signaling pathway - cell viability counter screen (AID 1159517; calls by dose curve; note: nearly all actives have a fitted effect of over 50% in size; note: potency is the fitted concentration of half-maximal effect). Put shortly: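 Cytotoxicity of test compounds toward ESRE-bla HeLa cells was assessed after 5 hr exposure. The luminescent CellTiter-Glo signal was measured 30 min after reagent addition.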
Experiment [11] can be described thus: qHTS assay to identify small molecule antagonists of the retinoid-related orphan receptor gamma (ROR-gamma) signaling pathway - cell viability counter screen (AID 1159520). Note: nearly all actives have a fitted effect of over 50% in size. Note: potency is the fitted concentration of half-maximal effect. Put shortly: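 Tet-on ROR gamma CHO cells (1,000/well) were plated 4 hr, given compounds in DMSO for 2 hr at 37 C, then induced with 1 uM final doxycycline for 16 hr. Viability was read as ATP by CellTiter-Glo luminescence after 30 min.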

In experiment [12] the target is Nuclear receptor ROR-gamma (Homo sapiens) (UniProt P51449). As to the kind of experiment: qHTS assay to identify small molecule antagonists of the retinoid-related orphan receptor gamma (ROR-gamma) signaling pathway (AID 1159521; note: nearly all actives have a fitted effect of over 50% in size; note: potency is the fitted concentration of half-maximal effect). Put shortly: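 Test compounds were applied to Tet-on RORγ CHO cells 2 h ahead of doxycycline hyclate (1 uM final). Luciferase reporter activity was quantified by luminescence after 16 h at 37 C and 5% CO2.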

Experiment [13] can be described thus: qHTS assay to identify small molecule agonists of the AP-1 signaling pathway - cell viability counter screen (AID 1159525; calls by dose curve; note: nearly all actives have a fitted effect of over 55% in size). The method in brief: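 Each titration point was normalised to DMSO and tetra n-octyl ammonium bromide controls. The read was Cell Titer Glo luminescence after 30 min at RT, following 5 h compound exposure of ME-180 AP-1-bla cells at 37 °C.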

For experiment [14], the target named is Retinoic acid receptor RXR-alpha (Homo sapiens) (UniProt P19793). As to the kind of experiment: qHTS assay to identify small molecule agonists of the RXR signaling pathway (AID 1159527; calls by dose curve; note: % is set by controls: 0 for no effect and ±100 for the full control effect; nearly all actives have a fitted effect of over 35% in size). The method in brief:
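Using 9-cis retinoic acid as the reference agonist, chemicals were tested in HEK 293T cells […] for 16 hr; substrate loading lasted 2 hr at room temperature.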

The target in experiment [15] is Peroxisome proliferator-activated receptor delta (Homo sapiens) (UniProt Q03181). Kind of experiment: qHTS assay to identify small molecule antagonists of the peroxisome proliferator-activated receptor delta (PPARd) signaling pathway (AID 743215; active = well fitted inhibition curve with a large enough effect in the signal ratio in the repeat runs, not every such curve was filed as active; the % refers to the signal ratio;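 note: cells stimulated with agonist L165041 at 300 nM final during compound exposure; series mostly up to about 62 µM; % is set by controls: 0 for no effect and ±100 for the full control effect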). Put shortly: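 Agonist L165041 (300 nM final) added with compound to PPARd-bla HEK293H UAS-bla reporter cells; 17 h incubation at 37 C. Read-out: LiveBLAzer FRET substrate, 2 h at room temperature, fluorescence intensity.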

The target of experiment [16] is Bile acid receptor (Homo sapiens) (UniProt Q96RI1). Kind of experiment: qHTS assay to identify small molecule antagonists of the farnesoid-X-receptor (FXR) signaling pathway (AID 743217; active = well fitted inhibition curve with a large enough effect in the signal ratio in the repeat runs, not every such curve was filed as active; the % refers to the signal ratio; note: potency is the fitted concentration of half-maximal effect). The method in brief:
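Antagonist mode: chenodeoxycholic acid at 50 uM final stimulates a UAS-driven beta-lactamase reporter in HEK 293T FXR-bla cells during 16 h, 37C compound exposure. Read-out is FRET substrate fluorescence after 2 h at room temperature.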

For experiment [17] the target is unchanged. As to the kind of experiment: qHTS assay to identify small molecule agonists of the farnesoid-X-receptor (FXR) signaling pathway (AID 743220; active = well fitted activation curve with a large enough effect in the signal ratio in the repeat runs, not every such curve was filed as active; the % refers to the signal ratio; note: % is set by controls: 0 for no effect and ±100 for the full control effect). The method in brief:
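FXR-UAS-bla HEK 293T cells carrying a UAS-driven beta-lactamase reporter were plated for 5 h at 37C/5% CO2, then exposed to DMSO-dissolved Tox21 10K compounds for 16 h at 37C. A LiveBLAzer B/G FRET substrate was loaded for 2 h at room temperature before fluorescence reading.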

The nature of experiment [18]: qHTS assay to identify small molecule agonists of the endoplasmic reticulum stress response signaling pathway (AID 1159516; active = well fitted activation curve with a large enough effect in the signal ratio in the repeat runs, not every such curve was filed as active; the % refers to the signal ratio; note: % is set by controls: 0 for no effect and ±100 for the full control effect). The method in brief: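 Ratiometric FRET readout (405 nm excitation; 460 and 530 nm emission) of a beta-lactamase gene driven by the ER stress response element, after 2 hr substrate loading. HeLa ESRE-bla cells were seeded overnight and treated with compounds for only 5 hr at 37 C.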

A short description of experiment [19]: qHTS assay to identify small molecule agonists of the AP-1 signaling pathway (AID 1159526; calls by dose curve; note: % is set by controls: 0 for no effect and ±100 for the full control effect).
Experiment [20] in a line: qHTS assay to identify small molecule antagonists of the vitamin D receptor (VDR) signaling pathway - cell viability counter screen (AID 743225). The method in brief: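 Compounds were pinned onto VDR-bla HEK 293T cells together with 1-alpha,25-dihydroxyvitamin D3 at 3 nM final. After 16 h at 37C and 5% CO2 plus the reporter readout, cell viability was measured by CellTiter-Glo luminescence (30 min, room temperature).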

Several values for one entry are separate records, joined by “and”; a condition that tells them apart may be missing. Identical values can stand only once. Inconclusive results are not listed. More than one record can exist for a structure, and the calls need not agree. Activity calls are given as the source filed them. Unless noted, calls come from the whole dose curve; as a rule, active = well fitted curve in the direction sought with a large enough effect in the repeat runs; inconclusive = weak or mixed curves; inactive = no such curve, though single readings can be large; an effect the other way counts as inactive or inconclusive.

Sequence of Retinoic acid receptor RXR-alpha (Homo sapiens) (P19793 whole entry, looked up): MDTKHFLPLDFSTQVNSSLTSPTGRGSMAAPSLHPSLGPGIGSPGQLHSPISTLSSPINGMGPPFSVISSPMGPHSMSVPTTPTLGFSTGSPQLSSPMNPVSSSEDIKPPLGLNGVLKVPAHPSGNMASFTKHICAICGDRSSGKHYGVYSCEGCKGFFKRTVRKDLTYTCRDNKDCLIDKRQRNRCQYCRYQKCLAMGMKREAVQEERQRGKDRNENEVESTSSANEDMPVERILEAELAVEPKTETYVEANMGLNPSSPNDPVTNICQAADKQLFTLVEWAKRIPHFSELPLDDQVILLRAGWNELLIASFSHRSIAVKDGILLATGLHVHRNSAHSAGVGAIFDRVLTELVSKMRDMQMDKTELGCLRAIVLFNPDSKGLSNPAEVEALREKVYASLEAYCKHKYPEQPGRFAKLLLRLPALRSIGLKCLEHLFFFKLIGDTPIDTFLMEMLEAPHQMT
Sequence of Vitamin D3 receptor (Homo sapiens) (P11473 whole entry, looked up): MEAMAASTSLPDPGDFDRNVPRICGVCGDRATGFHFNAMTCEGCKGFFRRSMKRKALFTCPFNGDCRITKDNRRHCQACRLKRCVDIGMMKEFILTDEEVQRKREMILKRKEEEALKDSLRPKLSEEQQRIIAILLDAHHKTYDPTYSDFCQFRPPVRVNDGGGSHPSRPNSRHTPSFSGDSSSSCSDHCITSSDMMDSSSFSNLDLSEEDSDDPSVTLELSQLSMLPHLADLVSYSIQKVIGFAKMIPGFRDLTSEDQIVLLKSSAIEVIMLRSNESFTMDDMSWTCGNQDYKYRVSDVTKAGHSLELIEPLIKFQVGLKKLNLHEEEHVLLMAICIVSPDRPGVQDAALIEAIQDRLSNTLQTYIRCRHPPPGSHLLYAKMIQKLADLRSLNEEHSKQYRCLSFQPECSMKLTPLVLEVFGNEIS
Sequence of Peroxisome proliferator-activated receptor delta (Homo sapiens) (Q03181 whole entry, looked up): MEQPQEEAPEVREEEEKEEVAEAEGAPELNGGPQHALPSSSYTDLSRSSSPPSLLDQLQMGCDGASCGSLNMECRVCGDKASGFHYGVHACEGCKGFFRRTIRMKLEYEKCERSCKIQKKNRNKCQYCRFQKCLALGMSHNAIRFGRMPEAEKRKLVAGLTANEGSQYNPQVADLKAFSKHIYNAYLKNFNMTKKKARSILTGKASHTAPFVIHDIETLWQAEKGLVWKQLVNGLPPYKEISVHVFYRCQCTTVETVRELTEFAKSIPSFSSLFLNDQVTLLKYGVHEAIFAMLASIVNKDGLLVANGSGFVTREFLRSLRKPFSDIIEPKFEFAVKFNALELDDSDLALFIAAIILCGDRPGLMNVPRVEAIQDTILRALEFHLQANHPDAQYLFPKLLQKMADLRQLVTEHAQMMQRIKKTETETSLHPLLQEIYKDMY
Sequence of Bile acid receptor (Homo sapiens) (Q96RI1 whole entry, looked up): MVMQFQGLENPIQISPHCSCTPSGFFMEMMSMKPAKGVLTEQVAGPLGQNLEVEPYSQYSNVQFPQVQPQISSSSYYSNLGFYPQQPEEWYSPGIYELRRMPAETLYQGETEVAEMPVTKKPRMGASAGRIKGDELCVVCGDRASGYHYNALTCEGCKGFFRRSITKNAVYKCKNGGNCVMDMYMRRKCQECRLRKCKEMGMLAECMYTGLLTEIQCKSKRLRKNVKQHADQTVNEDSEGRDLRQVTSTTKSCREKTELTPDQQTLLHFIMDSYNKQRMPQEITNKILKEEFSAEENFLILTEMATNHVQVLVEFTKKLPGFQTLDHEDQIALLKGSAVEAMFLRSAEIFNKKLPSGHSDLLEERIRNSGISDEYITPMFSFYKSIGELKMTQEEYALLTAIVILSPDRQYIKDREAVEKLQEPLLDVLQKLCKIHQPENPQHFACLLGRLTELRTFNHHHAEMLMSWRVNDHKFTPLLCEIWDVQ

For `O=C(CCl)CCl`, the Potency result in [1] is “inactive and 54.9 µM (active)”; in experiment [4] it was “inactive and 54.9 µM (active)”; in experiment [10] it was 43.6 µM (active); in experiment [11], 5.45 µM (active); in experiment [12] it was 14.2 µM (active) and 12.2 µM (active). Further, the call in [2] and in [6] was inactive. In addition, the Potency entry in [3], in experiment [5], in [7], in [8], in [9] and in experiment [13] was “inactive” throughout. For the same molecule, in experiment [14], the Potency entry was “inactive”.

For the molecule `SCc1ccccc1`, the Potency entry in [1], in experiment [3], in experiment [15], in experiment [16], in experiment [4] and in [5] was “inactive” each time. For the same molecule, the Potency entry in experiment [7], in [8], in experiment [18], in experiment [10], in [11] and in experiment [12] was “inactive” each time. Moreover, the Potency entry in experiment [13], in experiment [19] and in experiment [14] was “inactive” throughout. Moreover, the molecule was called inactive in [2], in experiment [17] and in experiment [6].

Take `CCCC1CCCCN1` (stereo not drawn): the Potency result in experiment [1], in experiment [3], in experiment [15], in experiment [4], in experiment [5] and in experiment [20] was “inactive” in each case. Besides, the Potency result in experiment [9], in experiment [18], in experiment [11], in [13], in [19] and in experiment [14] was “inactive” throughout. The molecule was called inactive in experiment [2].

Regarding `C[C@]12C=CC3=C4CCC(=O)C=C4CC[C@H]3[C@@H]1CC[C@@H]2O`, the Potency entry in experiment [1], in experiment [4], in experiment [8], in [20], in [9] and in experiment [18] was “inactive” in each case. For the same molecule, the Potency entry in experiment [11], in experiment [13] and in experiment [19] was “inactive” throughout.

Take `O=P(OCC(Br)CBr)(OCC(Br)CBr)OCC(Br)CBr` (stereo not drawn): the molecule was called inactive in [2] and in experiment [17]. For the same molecule, the Potency in [16] was 46.5 µM (active). Also, the Potency entry in experiment [9], in [11], in experiment [13] and in [19] was “inactive” each time.

Regarding `CCCN(CCOc1c(Cl)cc(Cl)cc1Cl)C(=O)n1ccnc1`, the molecule was classed as inactive in [2] and in experiment [17]. The Potency entry in [3], in [15], in experiment [16], in [4], in [8] and in experiment [20] was “inactive” each time. Moreover, the Potency entry in experiment [9], in experiment [10], in experiment [11], in experiment [13] and in experiment [19] was “inactive” in each case.

As for `O=C(O)CCCOc1ccc(Cl)cc1Cl`, the Potency entry in [1], in [3], in [5], in [8], in experiment [20] and in experiment [9] was “inactive” throughout. In addition, the Potency entry in experiment [18], in experiment [11], in experiment [12], in experiment [13] and in experiment [19] was “inactive” throughout. The result in experiment [6] was inactive.

With `CCC(C)Cl` (stereo not drawn), the Potency result in experiment [1], in experiment [3], in [4], in [5], in [7] and in [8] was “inactive” throughout. In addition, the Potency result in experiment [20], in experiment [9], in [18], in experiment [11], in experiment [12] and in experiment [13] was “inactive” in each case. The Potency result in [19] and in experiment [14] was “inactive” in each case. Further, the molecule was classed as inactive in experiment [6].

For the molecule `CCCCCCCCCCCCN=C(N)N`, the activation in [2] is 6.16% [at 2.7 µM] (inactive); in experiment [6] it was -0.533% [at 2.71 µM] (inactive); in [18], 0.217% [at 3.11 µM] (inactive); in [19], 1.6% [at 2.72 µM] (inactive); in experiment [14] it was 1.85% [at 2.71 µM] (inactive). Also, the viability change, negative = cytotoxic in [3] was -15.8% [at 2.83 µM] (inactive); in experiment [20] it was -22.1% [at 3.11 µM] (inactive). The activity change, negative = cytotoxicity in experiment [5] is -27.4% [at 2.69 µM] (inactive). Also, the activity change, negative = inhibition in experiment [7] is 3.88% [at 3.11 µM] (inactive); in experiment [12], -12% [at 3.27 µM] (inactive). Moreover, in experiment [9], the activity, negative = cytotoxic was -2.48% [at 3.12 µM] (inactive). Further, in [11], the activity, negative = cytotoxicity was -5.37% [at 3.27 µM] (inactive).

The values above are taken from PubChem BioAssay (Tox21).
